Data reported in the supplement of paper PMC6555819.

tested on: PPARg DBDmut:RXRa IVT, anti-PPARg (DBD mutation: PPARg1 K132A/R137A, NR concentration 270 nM, RXRa partner concentration 90 nM); experiment: PBM binding z-score (relative to random genomic background probes); higher = stronger binding; sequences stand for … in GC…GCGATTGACAGCGTAGAATGAAGG
Method in brief: (§1)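 Custom Agilent 4×180K protein-binding microarrays carried double-stranded probes, each with a 34-nt variable region. These regions held direct-repeat seeds, single-nucleotide variants, half-site ablations and random human genomic background sequences. Ligand-free nuclear receptor dimers were incubated on the arrays for 1 h, antibodies against each partner (one per run) detected binding, and scanned fluorescence was regression-normalized. Binding z-scores take the random background probes as reference.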

| Sequence | PBM binding z-score |
| --- | --- |
| CCTAGTTGGTCAGCAGGTCACACACCGGATATGA | -0.32 |
| AGTCAAAGTTCAGGAGGAGGTAACGTAAAGCACG | 0.683 |
| CCAGACAGGTGAGAAGTTAACTCAGCCTCGATTA | -0.638 |
| TCGAGTAGGTTAGTCGGGGCATTAAGCCAACATA | -0.456 |
| CCTTCTGGGCCACGAAAGGTCATTGATTCAGTGA | 1.99 |
| TGTCAAAGTTCAAAGGTAACGTTAGTATCCACAC | 0.572 |
| GCGAGTTGGTCAGTAAAAGGTCACACACCGGTCG | 0.948 |
| ATATGTAGGTTAAGGGACATTCAGGTTGGTTCGC | 1.67 |
| CCTATTAGTTGGCCATAAGGGCAACCGAAGCTCG | 0.65 |
| GCTGCTAGGTCAAATGATGGTCAGCTAAAGCTCG | -0.0492 |
| GCAGACAGGTGAAACGCAGGTCACTCAGGGTGGC | -0.584 |
| TCTATTAGTTGATTAGGACAACCGAAACAGCGGA | 0.853 |
| ACTATTAGTTGACTCAGGGCAACCGATACGACGC | 1.01 |
| ATCTCTACGTAAAGATAGTTCAGTGAATGCAAAT | 0.317 |
| CGTTACGGGTCACGAGGTTATAGCACGACGAGCG | 1.39 |
| TTTCAAAGTTCAAAGGTAACGTAAGTATCCACAC | 1.49 |
| TCTGGCAGGCCAGAGGGTCACTCAAGAGGTACGG | -0.722 |
| TCATATAGGTAAAGGTGTAAGTCGAACGATATGA | 1.38 |
| TTATATAGGTAAAGGTGAAAGTCGAACGATATGA | 3.04 |
| GATACAGGGTCACGGCCAGAGTACGCGTATTGAT | 1.11 |

| Sequence | PBM binding z-score |
| --- | --- |
| GCTAGCAGGCAATTTGGGTCACTCAATGACGGGC | 0.145 |
| CCTAGCCGGCCAGGGTCACTCAAGCATTTCGCTT | -1.32 |
| ACGGACAGGTGAGTGAAGGTAACTCAGCTGGACG | -0.111 |
| ATCTCTAGGTAACCAAGTTCAGTGGATGCCGAAC | 0.893 |
| CCTAGCAGGCCAATCTGGGGCACTCAAGGCTTGA | -0.514 |
| CGTCCAAGGACAAAGGTCAGTGAAGAGATGACGG | -0.53 |
| GATACAGGGTCAAGGCTAGAGTACGCGTATTGAT | 1.02 |
| AATACAGGGTCTTCGTAGGCCAGAGTACGCACAG | 0.236 |
| CCTACTGGGCCAAGGTCATGGATCAGTCAAAGCA | -0.856 |
| GGAACGCGGGCAAAGTTGATAGCATCTGTCGACG | -0.831 |
| ACTATTAGTTGAGACGATGGCAACCGATAGGTTG | 0.79 |
| CAGCCTATGTCAGGGCCAGTATAGGAGGAACGTT | -1.25 |
| CCGACTGGGGCTAGGTTACCATAACGCACAGCCA | -1.21 |
| CGAACTAGGTCATTGACAGGACTGTGAATAGTAA | 2.42 |
| CGAACGAGGGCCTGAGTTGATAGCAAATGCCGAT | -0.385 |
| GCTAGTAGGCCATTTGGGTCACTCAATGACGGGC | -0.157 |
| GCTGCTAGGTGAGGTTGGTCAGCTAACGGGTACG | -0.621 |
| ATACCAGGGTGATCGTGAGGTCGTTGATACTAAC | 0.464 |
| GCTAGCAGGCCATTTGGGTGACTCAATGACGGGC | -0.802 |
| GCTGCTAGGTCAGGTTGGTCAGCAAACGGGTACG | -0.864 |

tested on: PPARg DBDmut IVT, anti-PPARg (DBD mutation: PPARg1 K132A/R137A, NR concentration 270 nM); experiment: as above
Method in brief: as §1

| Sequence | PBM binding z-score |
| --- | --- |
| CCTAGTTGGTCAGCAGGTCACACACCGGATATGA | 0.126 |
| AGTCAAAGTTCAGGAGGAGGTAACGTAAAGCACG | 1.05 |
| CCAGACAGGTGAGAAGTTAACTCAGCCTCGATTA | -0.46 |
| TCGAGTAGGTTAGTCGGGGCATTAAGCCAACATA | 0.127 |
| CCTTCTGGGCCACGAAAGGTCATTGATTCAGTGA | 2.08 |
| TGTCAAAGTTCAAAGGTAACGTTAGTATCCACAC | 1.49 |
| GCGAGTTGGTCAGTAAAAGGTCACACACCGGTCG | -0.184 |
| ATATGTAGGTTAAGGGACATTCAGGTTGGTTCGC | 1.87 |
| CCTATTAGTTGGCCATAAGGGCAACCGAAGCTCG | -0.464 |
| GCTGCTAGGTCAAATGATGGTCAGCTAAAGCTCG | -0.751 |
| GCAGACAGGTGAAACGCAGGTCACTCAGGGTGGC | -0.0986 |
| TCTATTAGTTGATTAGGACAACCGAAACAGCGGA | 1.57 |
| ACTATTAGTTGACTCAGGGCAACCGATACGACGC | 1.08 |
| ATCTCTACGTAAAGATAGTTCAGTGAATGCAAAT | 1.43 |
| CGTTACGGGTCACGAGGTTATAGCACGACGAGCG | 0.539 |
| TTTCAAAGTTCAAAGGTAACGTAAGTATCCACAC | 1.37 |
| TCTGGCAGGCCAGAGGGTCACTCAAGAGGTACGG | -0.915 |
| TCATATAGGTAAAGGTGTAAGTCGAACGATATGA | 0.989 |
| TTATATAGGTAAAGGTGAAAGTCGAACGATATGA | 2.82 |
| GATACAGGGTCACGGCCAGAGTACGCGTATTGAT | 0.362 |

| Sequence | PBM binding z-score |
| --- | --- |
| GCTAGCAGGCAATTTGGGTCACTCAATGACGGGC | -1.09 |
| CCTAGCCGGCCAGGGTCACTCAAGCATTTCGCTT | -1.69 |
| ACGGACAGGTGAGTGAAGGTAACTCAGCTGGACG | -0.701 |
| ATCTCTAGGTAACCAAGTTCAGTGGATGCCGAAC | 0.352 |
| CCTAGCAGGCCAATCTGGGGCACTCAAGGCTTGA | -1.4 |
| CGTCCAAGGACAAAGGTCAGTGAAGAGATGACGG | -0.214 |
| GATACAGGGTCAAGGCTAGAGTACGCGTATTGAT | 0.742 |
| AATACAGGGTCTTCGTAGGCCAGAGTACGCACAG | 0.68 |
| CCTACTGGGCCAAGGTCATGGATCAGTCAAAGCA | -0.00696 |
| GGAACGCGGGCAAAGTTGATAGCATCTGTCGACG | -0.512 |
| ACTATTAGTTGAGACGATGGCAACCGATAGGTTG | 1.06 |
| CAGCCTATGTCAGGGCCAGTATAGGAGGAACGTT | -0.192 |
| CCGACTGGGGCTAGGTTACCATAACGCACAGCCA | -1.97 |
| CGAACTAGGTCATTGACAGGACTGTGAATAGTAA | 3.75 |
| CGAACGAGGGCCTGAGTTGATAGCAAATGCCGAT | -0.392 |
| GCTAGTAGGCCATTTGGGTCACTCAATGACGGGC | -0.997 |
| GCTGCTAGGTGAGGTTGGTCAGCTAACGGGTACG | -0.843 |
| ATACCAGGGTGATCGTGAGGTCGTTGATACTAAC | 0.118 |
| GCTAGCAGGCCATTTGGGTGACTCAATGACGGGC | -0.751 |
| GCTGCTAGGTCAGGTTGGTCAGCAAACGGGTACG | -0.495 |
